PubChem BioAssay AID1159580 (chemical genetic matrix, 2015)
“And” between values parts separate entries of the source, which are not always exact repeats. Identical values can stand only once. About 2,000 (36%) of roughly 5,500 compounds were called active. Another 18% or so got no clear call; they are omitted. Rule as the data show it: active = normalized growth mostly below about 0.91 (no sharp cut-off); inconclusive = no clear call, values can overlap the other calls; inactive = mostly above about 0.92. The list shows a part of the results.

Experiment: chemical genetic growth profiling, strain panel (AID 1159580);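 also: tested at 20 µM; growth read once vehicle control cultures reached saturation at 30 °C; 1 = growth at the plate median or of vehicle wells; lower values mean less growth of the strain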
Settings: S. cerevisiae deletion strains, growth OD

Measured: normalized growth

NCCC(=O)N[C@@H](Cc1cnc[nH]1)C(=O)O
inactive: locus YAL021C, strain ccr4, stronger effect = lower value 0.997 | locus YAL026C, strain drs2, stronger effect = lower value 1.01 | locus YAL030W, strain snc1, stronger effect = lower value 1.01 | locus YBL061C, strain skt5, stronger effect = lower value 1.01 | locus YBR009C, strain hhf1, stronger effect = lower value 1.01 | locus YBR021W, strain FUR4, stronger effect = lower value 1.06 | locus YBR023C, strain chs3, stronger effect = lower value 1 | locus YBR171W, strain sec66, stronger effect = lower value 1.02 | locus YBR229C, strain ROT2, stronger effect = lower value 0.993 | locus YBR231C, strain swc5, stronger effect = lower value 1.01 | locus YBR279W, strain paf1, stronger effect = lower value 1.01 | locus YCL011C, strain gbp2, stronger effect = lower value 1.01 | locus YCL016C, strain dcc1, stronger effect = lower value 1.01 | locus YCL029C, strain bik1, stronger effect = lower value 0.967 | locus YCL061C, strain MRC1, stronger effect = lower value 1.01 | locus YCL069W, strain vba3, stronger effect = lower value 1.01 | locus YCR088W, strain abp1, stronger effect = lower value 1.01 | locus YDL005C, strain med2, stronger effect = lower value 1.01 | locus YDL035C, strain GPR1, stronger effect = lower value 0.997 | locus YDL040C, strain nat1, stronger effect = lower value 0.998 | locus YDL074C, strain BRE1, stronger effect = lower value 1.01 | locus YDL101C, strain DUN1, stronger effect = lower value 0.994 | locus YDL134C, strain PPH21, stronger effect = lower value 1.04 | locus YDL185W, strain tfp1, stronger effect = lower value 0.957 | locus YDL192W, strain arf1, stronger effect = lower value 0.98 | locus YDR001C, strain nth1, stronger effect = lower value 1.01 | locus YDR069C, strain doa4, stronger effect = lower value 1.01 | locus YDR101C, strain arx1, stronger effect = lower value 0.99 | locus YDR137W, strain rgp1, stronger effect = lower value 1.01 | locus YDR159W, strain sac3, stronger effect = lower value 1.02 | locus YDR162C, strain NBP2, stronger effect = lower value 1.03 | locus YDR195W, strain ref2 0.978 | locus YDR297W, strain sur2, stronger effect = lower value 1.01 | locus YDR318W, strain mcm21, stronger effect = lower value 0.986 | locus YDR334W, strain swr1, stronger effect = lower value 1.01 | locus YDR335W, strain msn5, stronger effect = lower value 1.01 | locus YDR388W, stronger effect = lower value 0.979 | locus YDR392W, strain spt3, stronger effect = lower value 1.03 | locus YDR502C, strain sam2, stronger effect = lower value 0.997 | locus YEL003W, strain gim4, stronger effect = lower value 1.02 | locus YEL037C, strain rad23, stronger effect = lower value 1.01 | locus YEL061C, strain CIN8 (second series), stronger effect = lower value 1.01 | locus YEL061C, strain CIN8, stronger effect = lower value 0.997 | locus YER015W, strain faa2, stronger effect = lower value 1.01 | locus YER016W, strain bim1, stronger effect = lower value 1 | locus YER110C, stronger effect = lower value 0.972 | locus YER111C, strain swi4, stronger effect = lower value 0.992 | locus YER155C, strain BEM2 (second series), stronger effect = lower value 1.03 | locus YER155C, strain BEM2, stronger effect = lower value 0.999 | locus YER167W, strain BCK2, stronger effect = lower value 0.99 | locus YFR010W, strain ubp6, stronger effect = lower value 1.02 | locus YGL078C, strain dbp3, stronger effect = lower value 0.999 | locus YGL086W, strain mad1, stronger effect = lower value 1 | locus YGL167C, strain pmr1, stronger effect = lower value 1.01 | locus YGL173C, strain kem1, stronger effect = lower value 1.01 | locus YGL227W, strain vid30, stronger effect = lower value 1.01 | locus YGL240W, strain doc1, stronger effect = lower value 1.01 | locus YGL248W, strain PDE1, stronger effect = lower value 1 | locus YGL253W, strain hxk2, stronger effect = lower value 1.02 | locus YGR135W, strain pre9, stronger effect = lower value 0.977 | locus YGR229C, strain SMI1, stronger effect = lower value 1.02 | locus YGR252W, strain gcn5, stronger effect = lower value 1.05 | locus YHR013C, strain ard1, stronger effect = lower value 1.04 | locus YHR027C, strain rpn1, stronger effect = lower value 1.02 | locus YHR030C, strain SLT2, stronger effect = lower value 0.983 and 1.01 | locus YHR079C, strain IRE1 (second series), stronger effect = lower value 0.979 | locus YHR079C, strain IRE1, stronger effect = lower value 1.02 | locus YHR094C, strain hxt1, stronger effect = lower value 0.987 | locus YHR129C, strain ARP1, stronger effect = lower value 0.994 | locus YHR142W, strain chs7, stronger effect = lower value 1.03 | locus YHR200W, strain rpn10, stronger effect = lower value 0.986 | locus YIL066C, strain RNR3, stronger effect = lower value 1.01 | locus YIL073C, strain SPO22, stronger effect = lower value 0.942 | locus YIL125W, strain kgd1, stronger effect = lower value 0.975 | locus YIR030C, strain dcg1, stronger effect = lower value 0.983 | locus YJL092W, strain hpr5, stronger effect = lower value 1.01 | locus YJL095W, strain BCK1 (second series), stronger effect = lower value 1.02 | locus YJL095W, strain BCK1, stronger effect = lower value 1.02 and 1.01 | locus YJL115W, strain asf1, stronger effect = lower value 1.02 | locus YJL129C, strain trk1, stronger effect = lower value 1.02 | locus YJL134W, strain LCB3, stronger effect = lower value 0.988 | locus YJL154C, strain vps35, stronger effect = lower value 1.01 | locus YJL164C, strain tpk1, stronger effect = lower value 1.01 | locus YJL166W, strain qcr8, stronger effect = lower value 1.01 | locus YJL168C, strain set2, stronger effect = lower value 0.985 | locus YJL187C, strain SWE1 (second series), stronger effect = lower value 0.999 | locus YJL187C, strain SWE1, stronger effect = lower value 1 | locus YJR043C, strain POL32, stronger effect = lower value 1.02 | locus YJR066W, strain TOR1, stronger effect = lower value 0.968 | locus YKL009W, strain mrt4, stronger effect = lower value 0.94 | locus YKL068W, stronger effect = lower value 0.978 | locus YKL085W, strain MDH1 (second series), stronger effect = lower value 0.975 | locus YKL085W, strain MDH1, stronger effect = lower value 0.975 | locus YKL160W, strain elf1, stronger effect = lower value 1.01 | locus YKL190W, strain CNB1, stronger effect = lower value 0.991 | locus YKR001C, strain vps1, stronger effect = lower value 1.02 | locus YKR026C, strain gcn3, stronger effect = lower value 1.01 | locus YKR091W, strain srl3, stronger effect = lower value 1.01 | locus YLL001W, strain dnm1, stronger effect = lower value 1 | locus YLL026W, stronger effect = lower value 1.01 | locus YLL041C, strain sdh2, stronger effect = lower value 1.01 | locus YLR027C, strain aat2, stronger effect = lower value 0.997 | locus YLR039C, strain RIC1, stronger effect = lower value 1.01 | locus YLR058C, strain SHM2, stronger effect = lower value 0.987 | locus YLR102C, strain apc9, stronger effect = lower value 0.991 | locus YLR113W, strain HOG1, stronger effect = lower value 0.985 | locus YLR221C, strain rsa3, stronger effect = lower value 1.01 | locus YLR258W, strain gsy2, stronger effect = lower value 1.02 | locus YLR262C, strain YPT6 (second series), stronger effect = lower value 1.02 | locus YLR262C, strain YPT6, stronger effect = lower value 0.93 | locus YLR268W, strain sec22, stronger effect = lower value 0.982 | locus YLR320W, strain mms22, stronger effect = lower value 1.02 | locus YLR330W, strain CHS5, stronger effect = lower value 0.983 | locus YLR342W, strain FKS1 (second series), stronger effect = lower value 1.01 | locus YLR342W, strain FKS1, stronger effect = lower value 1.02 | locus YLR357W, strain rsc2, stronger effect = lower value 1.03 | locus YLR370C, strain arc18, stronger effect = lower value 1.01 | locus YLR371W, strain rom2, stronger effect = lower value 0.978 | locus YLR384C, strain iki3, stronger effect = lower value 1.02 | locus YLR418C, strain cdc73, stronger effect = lower value 1 | locus YML016C, strain PPZ1, stronger effect = lower value 0.992 | locus YML032C, strain rad52, stronger effect = lower value 0.976 | locus YML120C, strain ndi1, stronger effect = lower value 1.01 | locus YML124C, strain tub3, stronger effect = lower value 0.986 | locus YMR058W, strain fet3, stronger effect = lower value 1.02 | locus YMR078C, strain ctf18, stronger effect = lower value 0.984 | locus YMR125W, strain sto1, stronger effect = lower value 1.01 | locus YMR129W, stronger effect = lower value 1.01 | locus YMR205C, strain PFK2, stronger effect = lower value 1.01 | locus YMR223W, strain ubp8, stronger effect = lower value 0.979 | locus YMR231W, strain pep5, stronger effect = lower value 0.985 | locus YMR307W, strain GAS1, stronger effect = lower value 1.08 | locus YNL067W, strain RPL9B, stronger effect = lower value 1.01 | locus YNL071W, strain lat1, stronger effect = lower value 1.01 | locus YNL128W, strain TEP1, stronger effect = lower value 0.989 | locus YNL153C, strain GIM3, stronger effect = lower value 1.02 | locus YNL183C, strain NPR1, stronger effect = lower value 0.983 | locus YNL209W, strain ssb2, stronger effect = lower value 1 | locus YNL233W, strain BNI4, stronger effect = lower value 1.03 | locus YNL248C, strain rpa49, stronger effect = lower value 1.02 | locus YNL250W, strain rad50, stronger effect = lower value 0.97 | locus YNL271C, strain bni1, stronger effect = lower value 0.988 | locus YNL298W, strain CLA4, stronger effect = lower value 0.996 | locus YNL307C, strain MCK1, stronger effect = lower value 0.984 | locus YNL322C, strain KRE1 (second series), stronger effect = lower value 1.02 | locus YNL322C, strain KRE1, stronger effect = lower value 0.994 | locus YNR049C, strain mso1, stronger effect = lower value 1.01 | locus YNR052C, strain pop2, stronger effect = lower value 0.982 | locus YOL012C, strain htz1 0.915 | locus YOL147C, strain pex11, stronger effect = lower value 0.993 | locus YOR001W, strain rrp6, stronger effect = lower value 1.01 | locus YOR061W, strain CKA2, stronger effect = lower value 0.99 | locus YOR069W, strain VPS5, stronger effect = lower value 0.993 | locus YOR070C, strain gyp1, stronger effect = lower value 1.02 | locus YOR080W, strain dia2, stronger effect = lower value 1 | locus YOR083W, strain WHI5, stronger effect = lower value 1.02 | locus YOR106W, strain vam3, stronger effect = lower value 1.03 | locus YOR136W, strain idh2, stronger effect = lower value 0.99 | locus YOR144C, strain elg1, stronger effect = lower value 1.01 | locus YOR184W, strain ser1, stronger effect = lower value 1.01 | locus YOR231W, strain MKK1, stronger effect = lower value 1.02 | locus YOR265W, strain rbl2, stronger effect = lower value 0.999 | locus YOR270C, strain vph1, stronger effect = lower value 1.08 | locus YOR290C, strain snf2, stronger effect = lower value 1.02 | locus YOR316C, strain cot1, stronger effect = lower value 0.983 | locus YPL051W, strain arl3, stronger effect = lower value 1.01 | locus YPL055C, strain LGE1, stronger effect = lower value 1.03 | locus YPL078C, strain atp4, stronger effect = lower value 1.01 | locus YPL106C, strain sse1, stronger effect = lower value 1.02 | locus YPL240C, strain hsp82, stronger effect = lower value 1.01 | locus YPL241C, strain CIN2, stronger effect = lower value 0.996 | locus YPL256C, strain CLN2, stronger effect = lower value 1.04 | locus YPR119W, strain clb2, stronger effect = lower value 0.984 | locus YPR141C, strain kar3, stronger effect = lower value 0.973 | locus YPR163C, strain tif3, stronger effect = lower value 0.975 | locus YPR167C, strain met16, stronger effect = lower value 1.01 | strain wtn01, stronger effect = lower value 0.999
